# Laboratory results reported in the supplement of paper PMC8728848.
# The full list was thinned out, with the strongest signals kept by preference.
# B1: CALR truncated at D342 (Homo sapiens) (protein)
# chain: EPAVYFKEQFLDGDGWTSRWIESKHKSDFGKFVLSSGKFYGDEEKDKGLQTSQDARFYALSASFEPFSNKGQTLVVQFTVKHEQNIDCGGGYVKLFPNSLDQTDMHGDSEYNIMFGPDICGPGTKKVHVIFNYKGKNVLINKDIRCKDDEFTHLYTLIVRPDNTYEVKIDNSQVESGSLEDDWDFLPPKKIKDPDASKPEDWDERAKIDDPTDSKPEDWDKPEHIPDPDAKKPEDWDEEMDGEWEPPVIQNPEYKGEWKPRQIDNPDYKGTWIHPEIDNPEYSPDPSIYAYDNFGVLGLDLWQVKSGTIFDNFLITNDEAYAEEFGNETWGVTKAAEKQMKD
# B2: LSECtin (Homo sapiens), Q6UXB4 (protein)
# chain: MDTTRYSKWGGSSEEVPGGPWGRWVHWSRRPLFLALAVLVTTVLWAVILSILLSKASTERAALLDGHDLLRTNASKQTAALGALKEEVGDCHSCCSGTQAQLQTTRAELGEAQAKLMEQESALRELRERVTQGLAEAGRGREDVRTELFRALEAVRLQNNSCEPCPTSWLSFEGSCYFFSVPKTTWAAAQDHCADASAHLVIVGGLDEQGFLTRNTRGRGYWLGLRAVRHLGKVQGYQWVDGVSLSFSHWNQGEPNDAWGRENCVMMLHTGLWNDAPCDSEKDGWICEKRHNC
# Experiments:
# Assay in all cases: glycan array binding signal (z-score within array); higher = stronger binding
# Conditions in all cases: glycan notation: IUPAC condensed, linker removed
# [1] = biological target: Fuc(a1-2)Gal
# Summary of the method: (§1)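 Negative Z-scores can be read as non-binding. The Z-score is calculated within each array and then averaged across arrays of one protein sequence at different concentrations or buffers and across linkers. Arrays, 3228 in all, were curated from the Consortium for Functional Glycomics database and kept only where the protein sequence was available.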
# [2] = biological target: Fuc(a1-2)Gal(b1-3)GalNAc(b1-3)Gal(a1-4)Gal(b1-4)Glc
# Summary of the method: as §1
# [3] = biological target: Fuc(a1-2)Gal(b1-3)[Fuc(a1-4)]GlcNAc(b1-2)Man(a1-3)[Fuc(a1-2)Gal(b1-3)[Fuc(a1-4)]GlcNAc(b1-2)Man(a1-6)]Man(b1-4)GlcNAc(b1-4)GlcNAc
# Summary of the method: as §1
# [4] = biological target: Fuc(a1-2)Gal(b1-4)GlcNAc(b1-2)Man
# Summary of the method: as §1
# [5] = biological target: Fuc(a1-2)Gal(b1-4)GlcNAc(b1-2)[Fuc(a1-2)Gal(b1-4)GlcNAc(b1-4)]Man(a1-3)[Fuc(a1-2)Gal(b1-4)GlcNAc(b1-2)Man(a1-6)]Man(b1-4)GlcNAc(b1-4)GlcNAc
# Summary of the method: as §1
# [6] = biological target: Fuc(a1-2)Gal(b1-4)[Fuc(a1-3)]GlcNAc(b1-2)Man(a1-6)[Fuc(a1-2)Gal(b1-4)[Fuc(a1-3)]GlcNAc(b1-2)Man(a1-3)]Man(b1-4)GlcNAc(b1-4)[Fuc(a1-6)]GlcNAc
# Summary of the method: as §1
# [7] = biological target: Fuc(a1-2)Gal(b1-4)[Fuc(a1-3)]GlcNAc(b1-2)[Fuc(a1-2)Gal(b1-4)[Fuc(a1-3)]GlcNAc(b1-4)]Man(a1-3)[Fuc(a1-2)Gal(b1-4)[Fuc(a1-3)]GlcNAc(b1-2)Man(a1-6)]Man(b1-4)GlcNAc(b1-4)GlcNAc
# Summary of the method: as §1
# [8] = biological target: Fuc(a1-2)[Gal(a1-3)]Gal(b1-4)[Fuc(a1-3)]GlcNAc
# Summary of the method: as §1
# [9] = biological target: Gal(a1-3)Gal(b1-3)GlcNAc(b1-2)Man(a1-3)[Gal(a1-3)Gal(b1-3)GlcNAc(b1-2)Man(a1-6)]Man(b1-4)GlcNAc(b1-4)GlcNAc
# Summary of the method: as §1
# [10] = biological target: Gal(a1-3)Gal(b1-4)[Fuc(a1-3)]GlcNAc(b1-2)Man(a1-3)[Gal(a1-3)Gal(b1-4)[Fuc(a1-3)]GlcNAc(b1-2)Man(a1-6)]Man(b1-4)GlcNAc(b1-4)GlcNAc
# Summary of the method: as §1
# [11] = biological target: Gal(a1-4)Gal(b1-4)GlcNAc(b1-2)Man(a1-3)[Gal(a1-4)Gal(b1-4)GlcNAc(b1-2)Man(a1-6)]Man(b1-4)GlcNAc(b1-4)GlcNAc
# Summary of the method: as §1
# [12] = biological target: Gal(a1-4)GlcNAc
# Summary of the method: as §1
# [13] = biological target: Gal(b1-3)GlcNAc(b1-2)Man(a1-3)[Gal(b1-3)GlcNAc(b1-2)Man(a1-6)]Man(b1-4)GlcNAc(b1-4)GlcNAc
# Summary of the method: as §1
# [14] = biological target: Gal(b1-3)GlcNAc(b1-2)Man(a1-3)[GlcNAc(b1-4)][Gal(b1-3)GlcNAc(b1-2)Man(a1-6)]Man(b1-4)GlcNAc(b1-4)GlcNAc
# Summary of the method: as §1
# [15] = biological target: Gal(b1-3)GlcNAc(b1-2)[Gal(b1-3)GlcNAc(b1-6)]Man(a1-6)[Gal(b1-3)GlcNAc(b1-2)Man(a1-3)]Man(b1-4)GlcNAc(b1-4)GlcNAc
# Summary of the method: as §1
# [16] = biological target: Gal(b1-3)GlcNAc(b1-3)Gal(b1-4)Glc
# Summary of the method: as §1
# [17] = biological target: Gal(b1-3)GlcNAc(b1-3)GalNAc
# Summary of the method: as §1
# [18] = biological target: Gal(b1-3)[Fuc(a1-4)]GlcNAc(b1-2)Man(a1-3)[Gal(b1-3)[Fuc(a1-4)]GlcNAc(b1-2)Man(a1-6)]Man(b1-4)GlcNAc(b1-4)[Fuc(a1-6)]GlcNAc
# Summary of the method: as §1
# [19] = biological target: Gal(b1-3)[Fuc(a1-4)]GlcNAc(b1-3)Gal(b1-4)[Fuc(a1-3)]GlcNAc
# Summary of the method: as §1
# [20] = biological target: Gal(b1-3)[Fuc(a1-4)]GlcNAc(b1-6)GalNAc
# Summary of the method: as §1
# [21] = biological target: Gal(b1-3)[Neu5Ac(a2-6)]GalNAc
# Summary of the method: as §1
# [22] = biological target: Gal(b1-3)[Neu5Ac(b2-6)]GalNAc
# Summary of the method: as §1
# [23] = biological target: Gal(b1-4)Glc
# Summary of the method: as §1
# [24] = biological target: Gal(b1-4)GlcNAc(b1-3)Gal(b1-3)GlcNAc
# Summary of the method: as §1
# [25] = biological target: Gal(b1-6)Gal
# Summary of the method: as §1
# [26] = biological target: Gal3S6S(b1-4)GlcNAc
# Summary of the method: as §1
# [27] = biological target: Gal6S(b1-4)GlcNAc
# Summary of the method: as §1
# [28] = biological target: GalNAc(b1-3)Gal(a1-6)Gal(b1-4)Glc
# Summary of the method: as §1
# [29] = biological target: GalNAc3S(b1-4)GlcNAc
# Summary of the method: as §1
# [30] = biological target: Glc(a1-4)Glc
# Summary of the method: as §1
# [31] = biological target: Glc(a1-6)Glc(a1-6)Glc
# Summary of the method: as §1
# [32] = biological target: GlcNAc(a1-4)Gal(b1-4)GalNAc
# Summary of the method: as §1
# [33] = biological target: GlcNAc(b1-2)Man(a1-3)[GlcNAc(b1-2)Man(a1-6)]Man(b1-4)GlcNAc(b1-4)GlcNAc
# Summary of the method: as §1
# [34] = biological target: GlcNAc(b1-2)Man(a1-3)[GlcNAc(b1-4)][GlcNAc(b1-2)Man(a1-6)]Man(b1-4)GlcNAc(b1-4)GlcNAc
# Summary of the method: as §1
# [35] = biological target: GlcNAc(b1-2)Man(a1-3)[GlcNAc(b1-4)][GlcNAc(b1-2)Man(a1-6)]Man(b1-4)GlcNAc(b1-4)[Fuc(a1-6)]GlcNAc
# Summary of the method: as §1
# [36] = biological target: GlcNAc(b1-2)[GlcNAc(b1-4)]Man(a1-3)[GlcNAc(b1-2)Man(a1-6)]Man(b1-4)GlcNAc(b1-4)GlcNAc
# Summary of the method: as §1
# [37] = biological target: GlcNAc(b1-2)[GlcNAc(b1-6)]Man(a1-6)[GlcNAc(b1-2)Man(a1-3)]Man(b1-4)GlcNAc(b1-4)GlcNAc
# Summary of the method: as §1
# [38] = biological target: GlcNAc(b1-2)[GlcNAc(b1-6)]Man(a1-6)[GlcNAc(b1-2)Man(a1-3)]Man(b1-4)GlcNAc(b1-4)[Fuc(a1-6)]GlcNAc
# Summary of the method: as §1
# [39] = biological target: GlcNAc(b1-3)Gal(b1-4)Glc
# Summary of the method: as §1
# [40] = biological target: GlcNAc(b1-3)Gal(b1-4)GlcNAc(b1-3)[GlcNAc(b1-3)Gal(b1-4)GlcNAc(b1-3)]GalNAc
# Summary of the method: as §1
# [41] = biological target: Kdn(a2-6)Gal(b1-4)GlcNAc
# Summary of the method: as §1
# [42] = biological target: Neu5Ac(a2-3)Gal(b1-3)GalNAc(b1-4)[Neu5Ac(a2-3)]Gal(b1-4)Glc
# Summary of the method: as §1
# [43] = biological target: Neu5Ac(a2-3)Gal(b1-3)[Fuc(a1-4)]GlcNAc
# Summary of the method: as §1
# [44] = biological target: Neu5Ac(a2-3)Gal(b1-4)GlcNAc(b1-2)Man(a1-3)[GlcNAc(b1-4)][Neu5Ac(a2-3)Gal(b1-4)GlcNAc(b1-2)Man(a1-6)]Man(b1-4)GlcNAc(b1-4)GlcNAc
# Summary of the method: as §1
# [45] = biological target: Neu5Ac(a2-3)Gal(b1-4)[Fuc(a1-3)]GlcNAc(b1-3)GalNAc
# Summary of the method: as §1
# [46] = biological target: Neu5Ac(a2-3)GalNAc(b1-4)GlcNAc
# Summary of the method: as §1
# [47] = biological target: Neu5Ac(a2-6)Gal(b1-4)GlcNAc(b1-2)Man(a1-3)[GlcNAc(b1-2)Man(a1-6)]Man(b1-4)GlcNAc(b1-4)GlcNAc
# Summary of the method: as §1
# [48] = biological target: Neu5Ac(a2-6)Gal(b1-4)GlcNAc(b1-2)Man(a1-6)[GlcNAc(b1-2)Man(a1-3)]Man(b1-4)GlcNAc(b1-4)GlcNAc
# Summary of the method: as §1
# [49] = biological target: Neu5Ac(a2-6)Gal(b1-4)GlcNAc(b1-2)[Neu5Ac(a2-6)Gal(b1-4)GlcNAc(b1-4)]Man(a1-3)[GlcNAc(b1-4)][Neu5Ac(a2-6)Gal(b1-4)GlcNAc(b1-2)[Neu5Ac(a2-6)Gal(b1-4)GlcNAc(b1-6)]Man(a1-6)]Man(b1-4)GlcNAc(b1-4)GlcNAc
# Summary of the method: as §1
# [50] = biological target: Neu5Ac(a2-6)Gal(b1-4)GlcNAc(b1-6)[Gal(b1-3)]GalNAc
# Summary of the method: as §1
# [51] = biological target: Neu5Ac(a2-8)Neu5Ac(a2-8)Neu5Ac(a2-3)Gal(b1-4)Glc
# Summary of the method: as §1
# [52] = biological target: Neu5Ac(b2-6)GalNAc
# Summary of the method: as §1
binder,measurement,setting,value
B1,glycan array binding signal (z-score),[1],-0.171
same,glycan array binding signal (z-score),[2],-0.373
same,glycan array binding signal (z-score),[3],3.18
same,glycan array binding signal (z-score),[4],-1.98
same,glycan array binding signal (z-score),[5],2.76
same,glycan array binding signal (z-score),[6],1.04
same,glycan array binding signal (z-score),[7],2.8
same,glycan array binding signal (z-score),[8],-0.484
same,glycan array binding signal (z-score),[9],0.21
same,glycan array binding signal (z-score),[10],2.73
same,glycan array binding signal (z-score),[11],0.225
same,glycan array binding signal (z-score),[12],4.99
same,glycan array binding signal (z-score),[13],-0.863
same,glycan array binding signal (z-score),[14],-0.281
same,glycan array binding signal (z-score),[15],3.33
same,glycan array binding signal (z-score),[16],-0.183
same,glycan array binding signal (z-score),[17],-0.05
same,glycan array binding signal (z-score),[18],1.24
same,glycan array binding signal (z-score),[19],4.2
same,glycan array binding signal (z-score),[20],0.999
same,glycan array binding signal (z-score),[21],-0.241
same,glycan array binding signal (z-score),[22],0.075
same,glycan array binding signal (z-score),[23],-0.137
same,glycan array binding signal (z-score),[24],0.662
same,glycan array binding signal (z-score),[25],0.132
same,glycan array binding signal (z-score),[26],0.029
same,glycan array binding signal (z-score),[27],-1.33
same,glycan array binding signal (z-score),[28],-0.627
same,glycan array binding signal (z-score),[29],1.07
same,glycan array binding signal (z-score),[30],-0.124
B2,glycan array binding signal (z-score),[31],-0.232
same,glycan array binding signal (z-score),[32],3.23
same,glycan array binding signal (z-score),[33],6.75
same,glycan array binding signal (z-score),[34],6.57
same,glycan array binding signal (z-score),[35],6.3
same,glycan array binding signal (z-score),[36],3.06
same,glycan array binding signal (z-score),[37],7.17
same,glycan array binding signal (z-score),[38],9.94
same,glycan array binding signal (z-score),[39],-0.109
same,glycan array binding signal (z-score),[40],-0.126
same,glycan array binding signal (z-score),[41],-0.149
same,glycan array binding signal (z-score),[42],-0.231
same,glycan array binding signal (z-score),[43],-0.079
same,glycan array binding signal (z-score),[44],-0.14
same,glycan array binding signal (z-score),[45],4.08
same,glycan array binding signal (z-score),[46],-0.22
same,glycan array binding signal (z-score),[47],0.942
same,glycan array binding signal (z-score),[48],5.06
same,glycan array binding signal (z-score),[49],-0.133
same,glycan array binding signal (z-score),[50],-0.137
same,glycan array binding signal (z-score),[51],-0.117
same,glycan array binding signal (z-score),[52],-0.124
